The nature of assay [1]: qHTS assay to identify small molecule antagonists of the glucocorticoid receptor (GR) signaling pathway - cell viability counter screen (AID 720693). Also: potency is read from the fitted curve at half-maximal effect; nearly all actives have a fitted effect of over 55% in size.
Assay [2] is described as follows: qHTS assay for identifying genotoxic compounds that show differential cytotoxicity against isogenic chicken DT40 cell lines with known DNA damage response pathways - Rev3 mutant cell line (AID 743014). Also: nearly all actives have a fitted effect of over 55% in size. Also: potency is read from the fitted curve at half-maximal effect.
Assay [3] can be described thus: qHTS assay for identifying genotoxic compounds that show differential cytotoxicity against isogenic chicken DT40 cell lines with known DNA damage response pathways - Rad54/Ku70 mutant cell line (AID 743015). Also: nearly all actives have a fitted effect of over 60% in size. Also: potency is read from the fitted curve at half-maximal effect.
Assay [4] can be described thus: qHTS assay to identify small molecule antagonists of the androgen receptor (AR) signaling pathway - cell viability counter screen (AID 743033; also: nearly all actives have a fitted effect of over 45% in size; also: potency is read from the fitted curve at half-maximal effect).
The nature of assay [5]: qHTS assay to identify small molecule antagonists of the androgen receptor (AR) signaling pathway using the MDA cell line - cell viability counter screen (AID 743041; also: nearly all actives have a fitted effect of over 45% in size; also: potency is read from the fitted curve at half-maximal effect). The procedure, abridged:
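Using the breast carcinoma line MDA-kb2 AR-luc, test chemicals were co-incubated with R1881 for 16 h; CellTiter-Fluor reagent, added at 15.5 h, provided a fluorescence measure of live cells.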

Assay [6] is described as follows: qHTS assay to identify small molecule antagonists of the thyroid receptor (TR) signaling pathway - cell viability counter screen (AID 743064). Also: nearly all actives have a fitted effect of over 50% in size. Also: potency is read from the fitted curve at half-maximal effect. The procedure, abridged:
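CellTiter-Fluor readout, 30 min at 37 °C/5% CO2, following 23.5 h incubation of GH3.TRE-Luc cells with test compound and 1 nM T3 (final).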

The target of assay [7] is Estrogen receptor (Homo sapiens) (UniProt P03372). The assay can be described thus: qHTS assay to identify small molecule antagonists of the estrogen receptor alpha (ER-alpha) signaling pathway (AID 743069; active = well fitted curve in the direction sought with a large enough effect in the signal ratio in the repeat runs, not every such curve was filed as active; inconclusive = weak or mixed curves, or effect the other way; inactive = no such curve, though single readings can be large or run the other way; the % refers to the signal ratio; also: potency is read from the fitted curve at half-maximal effect). The essentials: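 Fluorescence intensity from a beta-lactamase FRET substrate served as the read-out. Cells: HEK293 with stably integrated ER-alpha-UAS-bla reporter. Agonist 17beta-estradiol was co-added with compounds; incubation 18 hr at 37C, substrate 2 hr at room temperature.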

A short description of assay [8]: qHTS assay to identify small molecule antagonists of the estrogen receptor alpha (ER-alpha) signaling pathway - cell viability counter screen (AID 743074; calls by dose curve; also: nearly all actives have a fitted effect of over 45% in size; also: potency is read from the fitted curve at half-maximal effect).
Assay [9] is described as follows: qHTS assay to identify small molecule antagonists of the estrogen receptor alpha (ER-alpha) signaling pathway using the BG1 cell line (AID 743080; calls by dose curve;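 also: BG1 cells stimulated with 17beta-estradiol alongside compound; nearly all actives have a fitted effect of over 25% in size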; also: potency is read from the fitted curve at half-maximal effect). The procedure, abridged: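 Endogenous full-length ER-alpha in BG1-Luc-4E2 cells drives a stably integrated 4×ERE luciferase gene; compounds were tested against 17beta-estradiol over 21.5 h, with luminescence and multiplexed viability fluorescence recorded.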

A short description of assay [10]: qHTS assay to identify small molecule antagonists of the estrogen receptor alpha (ER-alpha) signaling pathway using the BG1 cell line - cell viability counter screen (AID 743081).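 Also: compound given together with 17beta-estradiol as the ER stimulus; nearly all actives have a fitted effect of over 45% in size.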 Also: potency is read from the fitted curve at half-maximal effect.
A further assay deals with Aromatase (Homo sapiens) (UniProt P11511). In words: qHTS assay to identify aromatase inhibitors (AID 743083). Also: nearly all actives have a fitted effect of over 55% in size. Also: potency is read from the fitted curve at half-maximal effect.
A short description of assay [11]: qHTS assay to identify aromatase inhibitors - cell viability counter screen (AID 743084).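 Also: cells stimulated with testosterone during compound exposure; nearly all actives have a fitted effect of over 55% in size.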 Also: potency is read from the fitted curve at half-maximal effect.
Assay [12] is described as follows: qHTS assay for identifying genotoxic compounds that show differential cytotoxicity against isogenic chicken DT40 cell lines with known DNA damage response pathways - wild type cell line (AID 743012). Also: potency is read from the fitted curve at half-maximal effect; nearly all actives have a fitted effect of over 60% in size. The essentials:
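Viability of DNA repair-proficient chicken DT40 cells was assessed by CellTiter-Glo luminescence following 40 h compound exposure at 37 C/5% CO2.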

The nature of assay [13]: qHTS assay to identify small molecule antagonists of the thyroid receptor (TR) signaling pathway (AID 743065). Also: nearly all actives have a fitted effect of over 55% in size. Also: potency is read from the fitted curve at half-maximal effect. The procedure, abridged:
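Antagonism measured as loss of luciferase signal in GH3 cells stably carrying a TRE-luciferase reporter, co-treated with compound and T3 (1 nM final) for 23.5 h at 37 C. Viability was read in the same well by CellTiter-Fluor.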

Assay [14] relates to thyroid hormone receptor (rat, GH3 cells). In words: qHTS assay to identify small molecule agonists of the thyroid receptor (TR) signaling pathway (AID 743066; calls by dose curve; also: % is scaled to controls: 0 for no effect and ±100 for the full control effect).
Assay [15] concerns the target Androgen receptor (Homo sapiens) (UniProt P10275). In words: qHTS assay to identify small molecule antagonists of the androgen receptor (AR) signaling pathway using the MDA cell line (AID 743042; also: nearly all actives have a fitted effect of over 55% in size; also: potency is read from the fitted curve at half-maximal effect). The procedure, abridged:
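Antagonist mode: compounds plus R1881 agonist added to MDA-kb2 AR-luc cells, incubated 16 h at 37C. Luciferase reporter luminescence quantified, with multiplexed CellTiter-Fluor readout for cell viability.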

For assay [16], the target named is Estrogen receptor (Homo sapiens) (UniProt P03372). The assay can be described thus: qHTS assay to identify small molecule agonists of the estrogen receptor alpha (ER-alpha) signaling pathway (AID 743075; calls by dose curve; also: potency is read from the fitted curve at half-maximal effect; as to activation: % is scaled to controls: 0 for no effect and ±100 for the full control effect). The note with it: HEK293 ER-alpha-UAS-bla, beta-lactamase FRET ratio, 18 h; activation: at 70.1 µM (top of the series).
The target in assay [17] is Androgen receptor (Homo sapiens) (UniProt P10275). The assay can be described thus: qHTS assay to identify small molecule agonists of the androgen receptor (AR) signaling pathway using the MDA cell line (AID 743040; also: % is scaled to controls: 0 for no effect and ±100 for the full control effect; nearly all actives have a fitted effect of over 20% in size). The essentials: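 Stable MMTV-luciferase reporter in MDA-kb2 cells; note the promoter carries GR as well as AR response elements. 16 h compound treatment, 37C, 0% CO2; ONE-Glo luminescence endpoint.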

The target is the same in assay [18]. The assay can be described thus: qHTS assay to identify small molecule agonists of the androgen receptor (AR) signaling pathway (AID 743036; active = well fitted activation curve with a large enough effect in the signal ratio in the repeat runs, with a control signal flat, not every such curve was filed as active; inconclusive = weak or mixed curves, or effect the other way; inactive = no such curve, though single readings can be large or run the other way; the % refers to the signal ratio; also: % is scaled to controls: 0 for no effect and ±100 for the full control effect). The essentials: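 Following a 4 h settling period, AR-UAS-bla HEK293 cells were dosed with compounds for 16 h at 37C. A 2 h room-temperature incubation with LiveBLAzer B/G FRET substrate preceded the fluorescence measurement.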

The target in assay [19] is Estrogen receptor (Homo sapiens) (UniProt P03372). The assay can be described thus: qHTS assay to identify small molecule agonists of the estrogen receptor alpha (ER-alpha) signaling pathway using the BG1 cell line (AID 743079). Also: % is scaled to controls: 0 for no effect and ±100 for the full control effect; nearly all actives have a fitted effect of over 20% in size. The note with it: BG1Luc4E2 cells, ERE-luciferase agonist, 22 h.

SMILES strings stand for the structures. “And” between values parts separate entries of the source, which are not always exact repeats. Identical values can stand only once. Some structures have more than one record in an assay (separate samples or runs), and their calls can disagree. The source made the active and inactive calls. Unless noted, calls follow the shape of the dose curve; as a rule, active = well fitted curve in the direction sought with a large enough effect in the repeat runs; inconclusive = weak or mixed curves; inactive = no such curve, though single readings can be large; an effect the other way counts as inactive or inconclusive.

Chain of Estrogen receptor (Homo sapiens) (P03372 whole entry, looked up): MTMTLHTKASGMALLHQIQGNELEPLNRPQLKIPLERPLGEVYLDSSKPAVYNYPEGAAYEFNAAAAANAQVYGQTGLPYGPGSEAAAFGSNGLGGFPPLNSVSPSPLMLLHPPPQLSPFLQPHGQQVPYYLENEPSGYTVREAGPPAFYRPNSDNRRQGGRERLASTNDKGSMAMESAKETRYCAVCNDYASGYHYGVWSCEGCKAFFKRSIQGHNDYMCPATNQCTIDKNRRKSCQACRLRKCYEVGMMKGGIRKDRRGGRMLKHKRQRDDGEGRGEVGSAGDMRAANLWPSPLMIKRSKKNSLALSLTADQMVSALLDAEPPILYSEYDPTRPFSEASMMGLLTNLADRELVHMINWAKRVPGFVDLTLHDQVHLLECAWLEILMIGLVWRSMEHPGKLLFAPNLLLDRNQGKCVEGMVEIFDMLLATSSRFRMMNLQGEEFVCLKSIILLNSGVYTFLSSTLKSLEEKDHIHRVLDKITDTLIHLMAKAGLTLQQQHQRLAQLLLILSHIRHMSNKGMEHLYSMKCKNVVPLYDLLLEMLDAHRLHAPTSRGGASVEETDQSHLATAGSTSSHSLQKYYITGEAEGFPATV
Chain of Aromatase (Homo sapiens) (P11511 whole entry, looked up): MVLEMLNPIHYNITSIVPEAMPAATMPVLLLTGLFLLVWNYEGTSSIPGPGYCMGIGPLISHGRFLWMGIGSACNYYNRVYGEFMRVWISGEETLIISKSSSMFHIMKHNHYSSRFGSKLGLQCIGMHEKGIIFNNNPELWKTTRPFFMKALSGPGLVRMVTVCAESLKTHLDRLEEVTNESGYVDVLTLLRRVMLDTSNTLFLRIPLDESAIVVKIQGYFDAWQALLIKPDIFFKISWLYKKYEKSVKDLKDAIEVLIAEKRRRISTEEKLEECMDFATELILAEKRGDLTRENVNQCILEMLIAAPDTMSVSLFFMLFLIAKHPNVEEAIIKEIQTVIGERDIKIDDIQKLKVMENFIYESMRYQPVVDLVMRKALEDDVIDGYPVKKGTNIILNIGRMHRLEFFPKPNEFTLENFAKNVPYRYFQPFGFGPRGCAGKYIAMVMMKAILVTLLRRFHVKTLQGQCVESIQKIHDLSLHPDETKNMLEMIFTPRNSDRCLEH
Chain of Androgen receptor (Homo sapiens) (P10275 whole entry, looked up): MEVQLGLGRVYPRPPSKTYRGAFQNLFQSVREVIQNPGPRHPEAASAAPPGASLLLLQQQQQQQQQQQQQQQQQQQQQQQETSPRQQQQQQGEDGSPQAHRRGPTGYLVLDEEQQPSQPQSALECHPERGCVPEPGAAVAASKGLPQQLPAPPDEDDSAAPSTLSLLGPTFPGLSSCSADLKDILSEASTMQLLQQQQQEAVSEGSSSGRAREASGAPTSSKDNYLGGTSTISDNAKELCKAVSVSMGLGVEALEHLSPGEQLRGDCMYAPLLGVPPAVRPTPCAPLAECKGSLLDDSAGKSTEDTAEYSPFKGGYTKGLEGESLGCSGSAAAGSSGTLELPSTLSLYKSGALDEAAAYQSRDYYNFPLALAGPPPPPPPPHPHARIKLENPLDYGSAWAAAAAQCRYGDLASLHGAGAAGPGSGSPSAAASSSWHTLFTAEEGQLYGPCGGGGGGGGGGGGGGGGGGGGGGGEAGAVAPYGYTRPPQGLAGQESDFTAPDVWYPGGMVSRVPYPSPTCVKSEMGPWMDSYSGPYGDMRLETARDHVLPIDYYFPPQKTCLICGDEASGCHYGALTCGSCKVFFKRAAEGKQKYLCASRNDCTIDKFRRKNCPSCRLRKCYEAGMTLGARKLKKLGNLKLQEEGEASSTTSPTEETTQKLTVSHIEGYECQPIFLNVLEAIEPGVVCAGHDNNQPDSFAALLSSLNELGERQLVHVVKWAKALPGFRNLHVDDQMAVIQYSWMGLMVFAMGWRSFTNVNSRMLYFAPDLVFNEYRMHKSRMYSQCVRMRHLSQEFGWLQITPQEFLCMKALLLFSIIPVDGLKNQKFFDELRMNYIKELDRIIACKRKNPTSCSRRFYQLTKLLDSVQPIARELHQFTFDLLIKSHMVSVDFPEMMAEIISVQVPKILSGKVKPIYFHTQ

For `CCCCCCCC[N+](CCCCCCCC)(CCCCCCCC)CCCCCCCC`, the Potency is 7.75 µM (active) in assay [1]; 1.37 µM (active) in [2]; 1.37 µM (active) in [3]; 0.308 µM (active) in assay [4]; 4.32 µM (active) in assay [5]; 3.43 µM (active) in assay [6]. Further, the Potency in assay [7] is 38.8 µM [cytotoxic] (active); in assay [8] it was 15.5 µM (active); in assay [9] it was 1.72 µM (active); in assay [10] it was 24.3 µM (active); in the assay with Aromatase (Homo sapiens), 2.16 µM (active); in assay [11] it was 21.6 µM (active).
Regarding `CCCCc1oc2ccc(NS(C)(=O)=O)cc2c1C(=O)c1ccc(OCCCN(CCCC)CCCC)cc1`, the Potency in assay [12] was 9.44 µM (active); in [2] it was 13.3 µM (active); in [3], 18.8 µM (active); in assay [4], 21.3 µM (active); in [6], 10.6 µM (active); in assay [13] it was 11.9 µM (active). Also, the Potency (in the assay with Aromatase (Homo sapiens); in assay [11]) was 29.8 µM (active) in each case.
`CCCCC(CC)COC(=O)c1ccccc1C(=O)O` (configuration not stated): the Potency result in [4], in [6] and in assay [14] was “inactive” throughout.
Regarding `CCCC(=O)OC[C@@H](OC(=O)CCC)[C@@H](OC(=O)CCC)[C@H](Cn1c2nc(=O)[nH]c(=O)c-2nc2cc(C)c(C)cc21)OC(=O)CCC`, the Potency was 11.9 µM (active) in assay [12]; 13.3 µM (active) in assay [2]; 10.6 µM (active) in assay [3]; 23.7 µM (active) in [15]; 21.1 µM (active) in assay [13]; 29.8 µM (active) in assay [9]. Also, the Potency result (in assay [4]; in [14]; in assay [8]; in [16]; in the assay with Aromatase (Homo sapiens); in assay [11]) was “inactive” each time.
On to `CN(C)C(=O)C1(N2CCCCC2)CCN(CC[C@@]2(c3ccc(Cl)c(Cl)c3)CN(C(=O)c3ccccc3)CCO2)CC1`, for which the Potency is 8.07 µM (active) in assay [2]; 5.71 µM (active) in assay [3]; 16.2 µM (active) in [4]; 50.9 µM (active) in [5]; 28.6 µM (active) in assay [15]; 5.09 µM (active) in assay [6]. Further, the Potency was 4.54 µM (active) in assay [13]; 51.3 µM (active) in assay [8]; 64.1 µM (active) in assay [10]; 40.4 µM (active) with Aromatase (Homo sapiens); 50.9 µM (active) in assay [11]. For the same molecule, the Potency result in assay [17] is “inactive”.
Turning to `CCCCCCC[N+](CC)(CC)CCCCc1ccc(Cl)cc1`, the Potency is 1.43 µM (active) in assay [2], 1.27 µM (active) in assay [3], 12.7 µM (active) in assay [13] and 8.11 µM (active) in [8]. Moreover, the Potency result in [4], in [6], in assay [14], in [16], in assay [10] and in assay [11] was “inactive” throughout.
For the molecule `c1cc(C(c2ccc(OCC3CO3)cc2)c2ccc(OCC3CO3)cc2)ccc1OCC1CO1` (configuration not stated), the Potency is 24.3 µM (active) in [12]; 0.969 µM (active) in assay [2]; 13.7 µM (active) in assay [3]; 17.2 µM (active) in [6]; 12.2 µM (active) in assay [13]; 68.6 µM (active) with Aromatase (Homo sapiens). For the same molecule, the Potency in [11] was 54.5 µM (active). Besides, the Potency result in assay [5], in assay [8], in assay [16], in [9] and in [10] was “inactive” each time.
As for `CC[C@H](c1ccc(O)cc1)[C@@H](CC)c1ccc(O)cc1`, the Potency in assay [12] is 12.2 µM (active); in assay [2], 10.1 µM (active) and 13.7 µM (active); in assay [3] it was 19.3 µM (active); in assay [15], “inactive and 54.5 µM (active)”; in [6], 30.6 µM (active); in assay [13], 19.3 µM (active). Also, the Potency was 0.0002 µM [inconclusive] (active) in assay [16]; 68.6 µM (active) in [9]; “inactive and 27.3 µM (active)” in the assay with Aromatase (Homo sapiens). The Potency result in [4], in assay [18], in assay [17], in [5], in assay [14] and in assay [7] was “inactive” in each case. The Potency entry in assay [8], in [10] and in assay [11] was “inactive” throughout. For the same molecule, the activation in assay [16] is 38.2% [inconclusive] (active); in [19] (at 32.5 µM (top of the series)) it was 58.6% (active); in [19] (at 70.3 µM (top of the series)) it was -55.2% (active).
`ON=C1CCCC1`: the Potency entry in assay [2], in assay [3], in [4], in assay [18], in assay [17] and in assay [15] was “inactive” each time. Further, the Potency entry in assay [13], in [14], in [7], in assay [8], in [16] and in assay [9] was “inactive” each time. Also, the Potency result (in assay [10]; in the assay with Aromatase (Homo sapiens); in assay [11]) was “inactive” throughout. The activation in assay [19] (at 95 µM (top of the series)) is 13.6% (inactive).
As to `CCc1cc(Cc2cc(CC)c(N)c(CC)c2)cc(CC)c1N`, the Potency was 61.1 µM (active) in assay [12]; 61.1 µM (active) in assay [2]; 54.5 µM (active) in assay [3]; 68.6 µM (active) in [6]; 48.6 µM (active) in assay [13]; 38.9 µM [inconclusive] (active) in [7]. The Potency in assay [9] was 61.1 µM (active). The Potency entry in assay [4], in [16], in assay [10] and in assay [11] was “inactive” in each case.
As to `CCCCCCCCCOC(=O)c1ccc(O)cc1`, the Potency in assay [2] was 19.1 µM (active); in assay [3], 19.1 µM (active); with Aromatase (Homo sapiens), 30.2 µM (active); in [11], 30.2 µM (active). Moreover, the Potency result in assay [14] and in assay [10] was “inactive” each time.
For `CCCCCCCCn1sc(Cl)c(Cl)c1=O`, the Potency in assay [12] was 0.433 µM (active); in assay [3], 0.686 µM (active); in [4], 6.16 µM (active); in assay [6], 27.3 µM (active); in assay [13], 27.3 µM (active); with Aromatase (Homo sapiens) it was 4.86 µM (active). Besides, in [11], the Potency is 5.45 µM (active). Besides, the Potency result in assay [5], in assay [14] and in [16] was “inactive” in each case.
On to `CSc1ccc(/C=C2/C(C)=C(CC(=O)O)c3cc(F)ccc32)cc1`, for which the Potency result in assay [2], in assay [3], in assay [17], in assay [15], in [14] and in assay [16] was “inactive” in each case. Further, the Potency result (in [9]; in assay [10]; with Aromatase (Homo sapiens); in [11]) was “inactive” in each case. Besides, the activation in assay [19] (at 70.3 µM (top of the series)) is -0.897% (inactive).
For the molecule `CC(C)(C)NC(=O)[C@@H]1C[C@@H]2CCCC[C@@H]2CN1C[C@@H](O)[C@H](Cc1ccccc1)NC(=O)[C@H](CC(N)=O)NC(=O)c1ccc2ccccc2n1`, the Potency in [2] was 13.3 µM (active); in assay [3], 16.8 µM (active) and 55.2 µM (active); in assay [4], 49.6 µM (active); in [13] it was 21.1 µM (active) and 31 µM (active); in assay [10] it was 23.7 µM (active) and 49.2 µM (active); in the assay with Aromatase (Homo sapiens), 29.8 µM (active) and 31 µM (active). For the same molecule, the Potency in [11] was 11.9 µM (active) and 13.9 µM (active). Besides, the Potency result in assay [16] is “inactive”.

The values are drawn from PubChem BioAssay (Tox21).
